Drawing on PubChem BioAssay AID371 (SRMLSC, 2006), this text covers growth inhibition for 100 molecules.

Among all 3,300 compounds or so, about 280 (8.5%) were called active. For the sample, actives were picked, then their nearest neighbours and some compounds at random. A number with no mark means an inactive call.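 How the source made its calls: active means mean growth inhibition over the two runs of 50% or more; inactive means mean growth inhibition under 50%.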

A short description of this assay: A549 NSCLC cell proliferation inhibitors – ATP luminescence, human non-small cell lung line, primary screen (AID 371).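 Further: compound exposure lasted 72 h before the ATP read; 0% = untreated cell signal and 100% = no luminescence left.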 The conditions noted are these: at 10 µM, hits give high values.
`Cc1cc(C)n(-c2nnc(C)n2/N=C/c2ccccc2F)n1`: the growth inhibition is -1.21%.
Turning to `COC(=O)CN(c1nc(C)cc(OC)n1)S(=O)(=O)c1ccccc1`, the growth inhibition is 12.9%.
The result for `Cc1cc(=O)oc(C)c1C(=O)NCC(C)C` reads -13.9%.
The result for `CCN(CC)CCCN1C(=O)C(=O)/C(=C(/O)c2ccc(OC)cc2)C1c1ccco1` (stereo not given) reads 1.94%; that for `CCCc1cc(=O)oc2c(CN3CCN(C)CC3)c(O)c(Cl)cc12`, 1.1%; that for `O=C(O)c1cc2n(n1)C(C(F)(F)F)CC(c1ccccc1)N2` (stereo not given), -0.01%.
Turning to `CCN(CC)CCCN1C(=O)C(O)=C(C(=O)c2ccc(C)o2)C1c1ccc(C)o1` (stereo not given), the growth inhibition was 5.46%.
As to `COCCOC(=O)c1c(C)nc(SCC(=O)Nc2ccc(C)cc2)c(C#N)c1-c1ccco1`, the growth inhibition was 3.22%.
The result for `Cc1ccc(CNC(=O)c2cc3c(=O)n4ccccc4nc3n(Cc3ccco3)c2=N)cc1` reads 92.5% (active); that for `O=C1CC(c2ccco2)CC(O)=C1C=NCCN1CCN(C2CC(=O)N(c3ccccc3)C2=O)CC1` (stereo not given), 11.7%.
With `Cn1c(OCc2ccco2)nc2c1c(=O)n(Cc1ccc(Cl)c(Cl)c1)c(=O)n2C`, the growth inhibition was 59% (active).
As for `OCCNc1ncnc2c1c(-c1ccccc1)c(-c1ccccc1)n2Cc1ccco1`, the growth inhibition was 53.2% (active).
Regarding `CCC(=O)Nc1nc2ccccc2n1Cc1ccccc1C`, the growth inhibition was 64.4% (active).
As for `CCOC(=O)c1c(CNCCN(CC)CC)n(C)c2cc(Br)c(OC)cc12`, the growth inhibition was 33.7%.
As to `CCCSc1ccc2nc(NC(=O)OC)[nH]c2c1`, the growth inhibition is 53.2% (active).
With `Clc1ccc(Cn2c(CN3CCCC3)nc3ccccc32)cc1`, the growth inhibition was 29.6%.
On to `Nc1nnc(Cc2ccc(Cl)c(Cl)c2)s1`, for which the growth inhibition is 18.2%.
On to `CNCCCN1c2ccccc2CCc2ccccc21`, for which the growth inhibition was 39.1%.
For the molecule `CCOCCSc1nc2c(c(=O)[nH]c(=O)n2C)n1CCCc1ccccc1`, the growth inhibition was 20.2%.
For `COc1ccccc1NC(=O)CSc1nnc(-c2ccc(NC(C)=O)cc2)n1C`, the growth inhibition is -3.92%.
In the case of `CCn1cc(C(=O)NCc2ccccn2)c(=O)c2cc(F)c(N3CCN(C)CC3)cc21`, the growth inhibition was -0.7%.
Regarding `c1cncc(Oc2cccc(Oc3cccnc3)c2)c1`, the growth inhibition was 20.7%.
For the molecule `OCCN(CCO)c1ncnc2c1sc1nc(N3CCOCC3)c3c(c12)CCCC3`, the growth inhibition is 58.3% (active).
The result for `COc1ccc(C2/C(=C(\O)c3ccc4c(c3)OCCO4)C(=O)C(=O)N2CCCN(C)C)cc1` (stereo not given) reads -19.3%.
Next, `Cc1nnc(N2CCOCC2)c2ccccc12`: -0.2%; `Cc1cc2ccccc2cc(C)c1=O`: 9.2%; `COc1cc2[nH]c3c(=O)n(CCN(C(C)C)C(C)C)cnc3c2cc1OC`: 5.76%.
With `CCCCNC(=O)N1CCOCCOCCN(C(=O)NCCCC)CCOCC1`, the growth inhibition is 2.17%.
As to `C/C=C(/C(=C/C)c1ccc(O)cc1)c1ccc(O)cc1`, the growth inhibition was 50.9% (active).
Regarding `Cc1cccc(N2CN=c3s/c(=C\c4ccncc4)c(=O)n3C2)c1`, the growth inhibition is 5.71%.
In the case of `CCN1CCc2c(C#N)c(NCc3ccccc3)nc(NCCO)c2C1`, the growth inhibition was 3.07%.
As for `CC(C)(C)c1ccc(C(O)CCCN2CCC(C(O)(c3ccccc3)c3ccccc3)CC2)cc1` (stereo not given), the growth inhibition was 95.9% (active).
In the case of `C/C=C/c1ccccc1OCc1ccc(C(=O)O)o1`, the growth inhibition is 6.28%.
As to `CN(C)CCCOC(=O)C1c2ccccc2Oc2ccccc21`, the growth inhibition was 8.41%.
Turning to `Cc1ccc(N(CC(=O)O)C2SC(=O)NC2=O)cc1` (stereo not given), the growth inhibition is -7.76%.
With `CCCc1nc(N2CCCC2)c(C#N)c2c1CCCC2`, the growth inhibition is 20.2%.
The result for `CCOC(=O)/C(C#N)=C1/SC(CCO)C(=O)N1c1ccccc1` (stereo not given) reads -8.59%; that for `COCCCNc1nc2c(c(=O)n(C)c(=O)n2C)n1Cc1cccc(OC)c1`, 33.1%.
On to `N#Cc1nc(COc2ccccc2F)oc1NCCCn1ccnc1`, for which the growth inhibition was 5.01%.
For the molecule `Cn1c(N2CCN(c3ccccn3)CC2)nc2c1c(=O)n(Cc1ccccc1Cl)c(=O)n2C`, the growth inhibition was 7.18%.
As to `COC(=O)/C(C#N)=C1/SC=C(C)N1c1ccccc1`, the growth inhibition is 4.54%.
Consider `CCCCc1nc2n[nH]c(N)c2c2c1CCCC2`, for which the growth inhibition is 12.1%.
Regarding `CCCCCCCC(=O)OCC(=O)[C@@]1(O)CC[C@H]2[C@@H]3CCC4=CC(=O)CC[C@]4(C)[C@H]3[C@@H](O)C[C@@]21C`, the growth inhibition is 26.8%.
With `CC(NC(=O)c1ccc(=O)oc1)c1ccccc1` (stereo not given), the growth inhibition was 3.88%.
Next, `COc1ccc(C2/C(=C(/O)c3cnn(-c4ccccc4)c3C)C(=O)C(=O)N2CCN(C)C)cc1OC` (stereo not given): 7.72%; `Nc1nc(Cl)nc2c1ncn2[C@@H]1O[C@H](CO)[C@@H](O)[C@H]1O`: 33.3%.
For the molecule `COc1ccc(C2C(C#N)=C(N)SC(N)=C2C#N)cc1OC`, the growth inhibition was 2.23%.
With `Cc1cc(Cl)ccc1OCC(=O)OC(C)C(=O)N(C)C` (stereo not given), the growth inhibition is -0.96%.
For `Cc1cc(C)c2c(N)c(C(=O)c3ccccc3)oc2n1`, the growth inhibition is 19.9%.
For `O=C(NCc1cccnc1)c1ccc(=O)oc1`, the growth inhibition was -2.22%.
Consider `CCCOc1ccccc1C(=O)NCCCC(=O)O`, for which the growth inhibition is -12.4%.
Next, `CN(CC(O)COc1ccc(OCC(O)CN(C)C2CCCCC2)cc1)C1CCCCC1` (stereo not given): 50.1% (active).
As to `CCC(=O)Nc1ccc(-c2nnc(-c3ccccc3)o2)cc1`, the growth inhibition is 33.7%.
On to `CC1(C)Cc2c(sc3c4nnnn4c4nnnn4c23)CO1`, for which the growth inhibition was 62.4% (active).
For the molecule `CN(C)CCC=C1c2ccccc2CCc2ccccc21`, the growth inhibition is 26.6%.
On to `CCCCOc1ccc(-c2nnc(N)s2)cc1`, for which the growth inhibition was 21.4%.
Regarding `Nc1nc(F)nc2c1ncn2[C@@H]1O[C@H](CO)[C@@H](O)[C@@H]1O`, the growth inhibition is 73.1% (active).
Next, `CC(C)OC(=O)C(C#N)c1nc2ccccc2nc1N1CCN(Cc2ccc3c(c2)OCO3)CC1` (stereo not given): 3.13%; `Cc1ccc(-n2c(SCC(=O)NCc3ccco3)nc3nc4c(cc3c2=O)COC(C)(C)C4)cc1`: 7.55%.
With `CCCSc1nnc(NC(=O)Nc2ccc(F)cc2)s1`, the growth inhibition is 70.3% (active).
With `CCCCN(CCCC)C(=O)CSc1nnc2n(C)c(=O)c3c4c(sc3n12)CCCC4`, the growth inhibition is 70% (active).
Next, `O=C(Nc1ccccn1)c1ccc(=O)[nH]n1`: 5.88%; `CCN(CC)C(=O)CSc1nc2ccccc2c(=O)n1CC1CCCCC1`: 59.2% (active).
For the molecule `COc1cccc(Cn2c(NCc3ccccn3)nc3c2c(=O)n(C)c(=O)n3C)c1`, the growth inhibition was 23.9%.
As to `N#CC1=C(N)NC(SCc2ccc(F)cc2)=C(C#N)C12CCCCC2`, the growth inhibition is 84.3% (active).
Consider `CC1(C(=O)CSc2nc3ccccc3s2)CCC(=O)O1` (stereo not given), for which the growth inhibition is 3.38%.
As to `COc1ccc(N2CC(=O)N(c3ccc(OC)c(OC)c3)CC2=O)cc1OC`, the growth inhibition was -2.72%.
The result for `O=c1cc(N2CCCCC2)nc2n1CCCS2` reads 8.96%; that for `CCOc1ccc(/C(O)=C2/C(=O)C(=O)N(c3nc(C)c(C)s3)C2c2ccco2)cc1` (stereo not given), 18.5%; that for `CCCSc1nnc2n(-c3ccccc3OC)c(=O)c3c4c(sc3n12)CCC4`, 15.6%.
Next, `CCOC(=O)c1[nH]c2ccc(OC)cc2c1NC(=O)CN1CCN(c2ccccn2)CC1`: 0.14%; `Fc1ccc2[nH]c3c(N4CCN(Cc5ccc6c(c5)OCO6)CC4)ncnc3c2c1`: 83.3% (active).
Regarding `COc1cccc(/C(O)=C2\C(=O)C(=O)N(c3ccccn3)C2c2ccccc2OC)c1` (stereo not given), the growth inhibition is 6.79%.
Consider `CC1(C)Cc2c(c(-c3ccco3)[nH]c(=O)c2C#N)CS1`, for which the growth inhibition is 0.57%.
Regarding `COc1ccc(CCn2c(=N)c(C(=O)NCc3ccco3)cc3c(=O)n4ccccc4nc32)cc1`, the growth inhibition is 61.2% (active).
As to `Nc1nc(N)c2nc(-c3ccccc3)c(N)nc2n1`, the growth inhibition was 82.4% (active).
In the case of `CN=C(c1ccco1)n1c(=S)nc(-c2ccco2)n(C)c1=S`, the growth inhibition is 5.55%.
Regarding `COc1ccc(/C(O)=C2/C(=O)C(=O)N(CCN3CCOCC3)C2c2ccccn2)cc1` (stereo not given), the growth inhibition was 7.6%.
As for `COc1ccc(-n2c(SCC(N)=O)nc3sc4c(c3c2=O)CCN(C)C4)cc1`, the growth inhibition is 8.23%.
As for `C=CCc1cccc(/C=N/c2ncn[nH]2)c1O`, the growth inhibition was 0.97%.
On to `CCCCOc1ccc(C(=O)OC2CC(C)N(C)CC2C)cc1` (stereo not given), for which the growth inhibition is 90% (active).
The result for `COc1ccccc1N1CCN(C(=O)c2c(C)cc(=O)oc2C)CC1` reads -0.18%; that for `CCOC(=O)c1ccc(CSc2ncn[nH]2)o1`, -2.33%.
As to `CCCCSc1nc(O)c(C2OC(=O)c3c2ccc(OC)c3OC)c(=O)n1C` (stereo not given), the growth inhibition is 4.34%.
As for `Nc1nnnn1/N=C/c1ccccn1`, the growth inhibition is 3.3%.
`CC(C(=O)N(C)C)N(C#N)c1nc(N(C)C)nc(N(C)C)n1` (stereo not given): the growth inhibition was 3.51%.
As to `CCOC(=O)CSc1nc(N2CCOCC2)c2c(c1C#N)CC(C)(C)N(C)C2`, the growth inhibition is 13.9%.
In the case of `CCOc1ccc(NC(=O)c2nn(C)cc2Br)cc1`, the growth inhibition was 20.1%.
The result for `CCCCNC(=O)N1CCOCCOCCN(C(=O)NCCCC)CCOCCOCC1` reads 2.12%.
As to `COc1ccc(NC(=O)Nc2cccc(C(=O)N3CCOCC3)c2)cc1OC`, the growth inhibition is 1.01%.
As to `COc1cc2nc(-c3ccccc3)nc(N3CCCC3)c2cc1OC`, the growth inhibition was 2.86%.
With `COc1ccccc1C(=O)Nc1cc(Cl)ccc1O`, the growth inhibition was -0.89%.
With `O=C1C2ON(c3ccccc3)C(c3cccnc3)C2C(=O)N1c1ccccc1` (stereo not given), the growth inhibition was -1.13%.
Consider `CCOC(=O)c1c(C)[nH]c(/C(C)=N/O)c1C`, for which the growth inhibition is 12.8%.
Take `O=C(O)CCSc1ccc2ccccc2n1`: the growth inhibition is 1.45%.
For the molecule `O/N=C/c1ccc(OCC(O)COc2ccc(/C=N/O)cc2)cc1`, the growth inhibition was -5.19%.
For the molecule `CC1(C)Cc2c(C#N)c(SCCC#N)nc(N3CCOCC3)c2CS1`, the growth inhibition is 26.4%.
`CCOc1ccc(-c2nnc3sc(-c4ccccc4OC)nn23)cc1`: the growth inhibition is -2.6%.
`O=C(NCCc1ccccc1)/C(=N\O)c1ccccc1`: the growth inhibition is 10.9%.
As for `CC1(C)Cc2nc3sc4c(N(CCO)CCO)ncnc4c3cc2CO1`, the growth inhibition is 2.92%.
